Screens from PubChem BioAssay.
Compounds with a hit are over-represented: about 11% of the library has one in this group of screens.
HEK cytotox = cytotoxic compounds in HEK 293 cells; AID 1345083; Potency, µM (doses to about 115 µM), without a hit: at the top dose activity change, negative = cytotoxicity, actives largely listed as inhibitors; HEK 293 viability, ATP luminescence (CellTiter-Glo), 48-72 h; 6.6% of 94,000 active; further: nearly all actives have a fitted effect of over 60% in size
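HEK 293 cells at 250 cells/well were exposed to compounds by pintool transfer for 48 or 72 hr at 37 degree Celsius, 5% CO2. Viability was read as ATP-coupled luminescence with CellTiter-Glo after 10 min at room temperature.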
FLuc inh = blocks purified firefly luciferase enzyme activity; purified P. pyralis luciferase, luminescence, biochemical; 2.5% of 76,000 active; Potency, µM (top dose mostly 115 µM), actives largely listed as inhibitors; P08659; further: nearly all actives have a fitted effect of over 65% in size
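Purified P. pyralis luciferase (10nM final) in 50mM Tris acetate pH 7.5, 10mM Mg acetate, 0.01% Tween-20, 0.05% BSA with 10uM D-luciferin and 10uM ATP. Compounds titrated qHTS. Luminescence imaged on CCD.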
hNpr1 antagonist = blocks ANP-stimulated signaling of human Npr1 receptor. P16066. HEK293 hNpr1 GloSensor cGMP, ANP-stimulated luminescence. Potency, µM (top dose mostly 46.3 µM), inactives show at the highest dose activity change, negative = inhibition, most hits filed as inhibitors. 1.6% of 76,000 active. AID 1347048; calls by dose curve; further: nearly all actives have a fitted effect of over 60% in size
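Compound pre-incubated 30 min at room temperature on GloSensor-loaded HEK293 cells stably carrying hNpr1 and the pGS-40F cGMP biosensor. Stimulation uses hNppA at 0.1 nM final; luminescence is taken at baseline and 20 min post-agonist.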
3T3 cytotox = kills NIH 3T3 cells; NIH 3T3 viability, CellTiter-Glo ATP luminescence, 48-72 h; Potency, µM (series often up to 96.7 µM), without a hit: at the highest dose activity change, negative = cytotoxicity, actives largely listed as inhibitors; 4.3% of 94,000 active; further: nearly all actives have a fitted effect of over 55% in size
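NIH 3T3 cells at 400 cells/well received 23 nL of compound by pintool and were incubated 48 or 72 h at 37 °C. Viability was read as ATP-coupled CellTiter-Glo luminescence.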
* hit, by the source's call; i = inactive; ? = inconclusive; . = not tested or not shown; ! = a repeat was not active; [ ] = another dose, or the depositor's remark. Unless noted, the call rests on the fitted dose curve; in most records, active means well fitted curve in the direction sought with a large enough effect; inconclusive means small, poorly fitted or top-dose-only effect, or another doubt; inactive means no such curve, though single readings can be large; an effect the other way counts as inactive or inconclusive. On the % scale 0 is the no-effect control and ±100 the full control effect; potency means the concentration at half of the fitted maximal effect.

SMILES | HEK cytotox | FLuc inh | hNpr1 antagonist | 3T3 cytotox
O=C(CC1CCCCN(Cc2ccccc2)C1=O)N1CCc2ccccc2C1 (configuration not stated) | 45µM* | i | -15% | ?
CCOC(=O)c1ccc(NC(=O)c2ccc3c(c2)N(C)C2CCCCN2C3=O)cc1 (configuration not stated) | 35µM* | i | 0% | ?
CC(C)c1ccc([S+](=O)([O-])c2nnn3c2nc(NCc2ccncc2)c2ccccc23)cc1 | 50µM* | . | . | 40µM*
Cc1nn(-c2ccccc2)c2c1C(C1CC1)N(C1CCN(C(=O)c3cccc(C(F)(F)F)c3)C1)C2=O (configuration not stated) | -31% | . | . | -27%
COCCNC(=O)c1ccc(OC2CCN(C/C=C/c3ccc(F)cc3)CC2)c(Cl)c1 | 45µM* | i | ? | ?
COCc1cc(C[C@@H]2C[C@H](NCC3CC3)C2(C)C)no1 | 0%[230 µM] | i | 4%[70.6 µM] | -1%[174 µM]
O=C(NCc1ccccc1Cl)c1cn2cc(-c3cccc(C(F)(F)F)c3)sc2n1 | ? | . | . | -28%
COc1ccccc1-c1cccc(C(=O)N2CCC[C@H]2C(=O)NCc2ccc(C(F)(F)F)cc2)c1 | 79µM* | . | . | ?
CN1Cc2ccc(NCc3ccccc3)nc2C(C)(C(=O)NC2CCC2)C1 (configuration not stated) | ? | i | 2%[70.6 µM] | ?
Cn1nc(C(=O)N2CCC[C@H](n3c(=O)n(CC4CC4)c4cccnc43)C2)c2ccccc21 | 32µM* | . | . | ?
CN1CCCCCC(O)c2cc(C(=O)NCCc3ccccn3)ccc21 (configuration not stated) | ? | 45µM* | -10% | 32µM*
COc1ccccc1CN1Cc2cc(NC(=O)c3ccc4c(c3)OCO4)ccc2OC(C)C1=O (configuration not stated) | 40µM* | i | -14% | ?
Cc1ccccc1N1Cc2c(NCCc3ccc(Cl)cc3)ncnc2N(C)CC1=O | ? | i | -4% | ?
CC(C)NC(=O)C[C@@H]1CCNC[C@@H]1Cc1cc(CSc2ccccc2)on1 | -22%[172 µM] | i | 2%[70.6 µM] | -21%[174 µM]
CC(C)C[C@@H]1N[C@H](C(=O)NCc2ccccn2)Cc2cn(Cc3ccncc3)c3cccc1c23 | 25µM* | i | -10% | ?
CC(C)CNC(=O)c1cc(-c2ccc(F)cc2)c2nncn2n1 | ? | . | . | 45µM*
Cc1ccc(-c2cccc(CN3CCCC(N[S+](=O)([O-])c4c(C)noc4C)C3)c2)cc1Cl (configuration not stated) | 13µM* | . | . | 16µM*
c1coc(-c2ccnc3nc(-c4cccs4)nn23)c1 | -14% | i | 6% | 35µM*
O=C(CC(c1ccc(Cl)cc1)c1c[nH]c2ccc([N+](=O)[O-])cc12)N1CCOCC1 (configuration not stated) | 40µM* | i | ? | ?
CC(=O)NC[C@@H]1C=C(C)[C@H](Cc2nc3ccccc3n2C)C[C@H]1C(C)C | 35µM* | i | ? | 79µM*
C[S+](=O)([O-])Nc1cccc(-c2cc3c(ccn3Cc3ccncc3)c(N3CCOCC3)n2)c1 | -22% | i | -6% | ?
Cc1noc2c(N3CCN(Cc4ccccc4)CC3)cc(-c3cccnc3)nc12 | 63µM* | i | -17%[70.6 µM] | ?
CC(C)Cn1c(=O)c(C(=O)N2CCCCC2)nc2cccnc21 | 3%[172 µM] | . | . | -18%[138 µM]
COCC(=O)NC1CCCN(c2ccc3nnc(C4CC4)n3n2)C1 (configuration not stated) | 2%[172 µM] | . | . | -19%[138 µM]
CC1=C(C(=O)Nc2ccccc2)C(c2cccc(C)c2)N2C(CC(=O)NCC(C)C)=CSC2=N1 (configuration not stated) | ? | i | -23% | ?
SMILES | HEK cytotox | FLuc inh | hNpr1 antagonist | 3T3 cytotox
O=C(C[C@@H]1CCNC[C@@H]1Cc1cc(CC2CCCCC2)on1)NC1CC1 | i | i | 2%[70.6 µM] | ?
Cc1ccccc1OCC(=O)N1CCc2c(nc3cc(-c4ccccc4Cl)[nH]n3c2=O)C1 | ? | i | -14% | ?
OCc1ccc(-c2ccc3nnc(-c4ccccn4)n3n2)cc1 | i | i | 0%[70.6 µM] | 89µM*
COc1ccc(-c2noc([C@@H]3CCCN3C(=O)CCCc3ccccc3)n2)cc1 | ? | i | 0% | ?
OCC1(CN2CCCC2)CCN(Cc2ccc(Cl)cc2)CC1 | ? | i | 2% | ?
COc1cccc(CNC(=O)CNC(=O)c2ccc(-c3cnc4ccccc4c3)cc2)c1 | ? | . | . | -15%
NC(=O)Cc1c[nH]c2ncc(-c3ccc(Cl)cc3)cc12 | ? | 79µM* | -24%[70.6 µM] | ?
COc1ccc(F)cc1-c1cccc(C(=O)NCCNC(=O)c2cccc(Cl)c2)c1 | 20µM* | . | . | ?
CC(=O)NC1(C)CCN(Cc2ccccc2-c2ccc3c(ccn3C)c2)C1 (configuration not stated) | 100µM* | i | 1%[70.6 µM] | 89µM*
Cc1cc(-c2cc3c(cn2)CN(Cc2ccc4[nH]ccc4c2)CCN3)ccn1 | 71µM* | 45µM* | ? | ?
COc1cc(OC)cc(C(=O)NC2CCCN(c3cc(-c4ccc(F)cc4)[nH]n3)C2)c1 (configuration not stated) | 45µM* | ? | -12% | ?
C=CCN1C[C@H]2COc3cc(OC)ccc3[C@H]2N(C(=O)CCCCC)CCC1=O | -17% | . | . | ?
CCCNc1cc(N2CCC(CCC(=O)Nc3cccc(C)c3)CC2)ncn1 | i | 20µM* | -23% | 0%
O=C(c1ccc2c(c1)OCO2)N1CCc2nc(C3CC3)nc(-c3ccc(Cl)cc3)c2CC1 | 28µM* | i | -12% | ?
O=C(OCc1ccccc1)N1CCC(Oc2cnc3c(ccn3-c3cncnc3)c2)CC1 | 79µM* | i | ? | ?
CC1=C[C@@H](CNCc2ccc(Cl)cc2)[C@H](C(C)C)C[C@H]1Cc1nnc(-c2cncn2C)o1 | 79µM* | i | -12% | 40µM*
Cc1nc(-c2cccc(Cl)c2)n(CC(=O)Nc2ccc3c(c2)OCO3)c(=O)c1CCO | 40µM* | i | -22% | ?
O=C(c1ccc(CC2CCN(C(=O)c3nccc4ccccc34)CC2)cc1)N1CCOCC1 | ? | i | -6% | ?
O=C1Nc2ccc(-c3cccc(C(F)(F)F)c3)cc2C(=O)N2CCN(C(=O)C3CCCC3)C[C@@H]12 | 40µM* | i | -3% | ?
COc1ccc(-c2cc(C(=O)NCC(C)C)c3c(C4CCNC4)nn(C)c3n2)cc1 (configuration not stated) | ? | . | . | 20µM*
Cc1nn(-c2ccccc2)c2c1C(C1CC1)N(C1CCCN([S+](=O)([O-])c3ccccc3)C1)C2=O (configuration not stated) | -2% | . | . | -16%
